We go through 49 compounds from PubChem BioAssay AID1851 (National Center for Advancing Translational Sciences (NCATS), 2009).

The AC50 is the concentration giving half of the maximal activity seen.

The campaign covered roughly 16,000 compounds. About 5,800 (36%) were called active. Inconclusive results (about 23%) are left out. The list shows a part of the results. Unmarked numbers belong to inactive results. Calls follow the shape of the dose curve; as a rule, active = well fitted curve in the direction sought with a large enough effect; inconclusive = small, poorly fitted or top-dose-only effect, or effect the other way; inactive = no such curve, though single readings can be large or run the other way.
% is scaled to controls: 0 for no effect and ±100 for the full control effect.

Sequence of Cytochrome P450 2C19 (Homo sapiens) (P33261 whole entry, looked up): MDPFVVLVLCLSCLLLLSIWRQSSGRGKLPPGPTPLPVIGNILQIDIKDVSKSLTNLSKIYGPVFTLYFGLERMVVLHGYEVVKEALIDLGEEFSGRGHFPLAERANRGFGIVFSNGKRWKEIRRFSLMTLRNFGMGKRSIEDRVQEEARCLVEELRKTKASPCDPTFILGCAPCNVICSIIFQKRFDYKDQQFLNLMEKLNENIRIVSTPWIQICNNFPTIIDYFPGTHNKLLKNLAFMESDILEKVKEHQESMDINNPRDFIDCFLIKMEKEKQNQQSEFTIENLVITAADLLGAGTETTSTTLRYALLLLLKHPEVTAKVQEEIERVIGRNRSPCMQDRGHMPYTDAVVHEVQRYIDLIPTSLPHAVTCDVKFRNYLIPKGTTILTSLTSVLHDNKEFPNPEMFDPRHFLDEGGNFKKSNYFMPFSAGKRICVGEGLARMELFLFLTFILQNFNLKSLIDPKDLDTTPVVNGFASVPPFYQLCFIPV

The assay concerns the target Cytochrome P450 2C19 (Homo sapiens) (UniProt P33261). As to the kind of experiment: Cytochrome panel assay with activity outcomes. The note with it: recombinant CYP, pro-luciferin dealkylation, luminescence, p450-cyp2c19; series mostly up to 57.1 µM; activity, negative = inhibition: at the top concentration.
Turning to `Cn1cccc1C(=O)N1CCC2(CCN(Cc3nccs3)CC2)CC1`, the “activity, negative = inhibition” value is -0.0178%.
Take `O=C1CN=C(Nc2ccccc2)N1Cc1cccs1`: the half-maximal activity concentration (AC50) is 14.1 µM (active).
For `Clc1ccc(C(c2nnnn2C2CCCC2)N2CCN(Cc3ccncc3)CC2)cc1` (centres undefined), the concentration at half-maximal activity (AC50) is 0.224 µM (active).
The same measure, in the same setting: the same measure for `CN1CCC(=NNC(=O)CSCc2ccccc2)CC1`: 17.8 µM (active); for `Cc1cc2nc(C3CCCN(C(=O)NCc4ccccc4)C3)[nH]c2cc1C` (centres undefined): 20 µM (active).
For the compound `CN(C)C(=O)c1ccc(-c2nc(NC3CCNCC3)c3ccccc3n2)cc1`, the “activity, negative = inhibition” value was 26.9%.
Turning to `COc1ccc(C(=O)NNC(=S)NC(=O)c2ccco2)cc1`, the “activity, negative = inhibition” value was -61.5%.
Consider `CN(C)Cc1ccccc1-c1nccc(NC2CC2)n1`, for which the “activity, negative = inhibition” value was 15.1%.
Regarding `COc1ccc(NC(=O)Cn2cccc2)c(OC)c1`, the half-maximal activity concentration (AC50) is 2.24 µM (active).
As to `O=C(CNC(=O)c1cccs1)NCC(=O)OCc1ccc(Cl)cc1`, the AC50 is 6.31 µM (active).
Same read-out and setting: under `Cc1ccccc1-c1cncnc1NC1CCNCC1` stands “inactive”.
Regarding `O=C(O)c1cc(S(=O)(=O)N2CCCCC2)ccc1F`, the “activity, negative = inhibition” value was -3.99%.
On to `CCOC(=O)c1oc2ccccc2c1NC(=O)c1ccc2c(c1)OCO2`, for which the AC50 was 2.82 µM (active).
Same read-out and setting: the same measure for `Clc1cccc(N/N=C/c2ccc(N3CCOCC3)cc2)c1`: 10 µM (active).
Regarding `O=C1OC2CC3CC1CC(O)(C3)C2` (centres undefined), the “activity, negative = inhibition” value was -19.6%.
Turning to `CCOC(=O)c1c(NC(=O)/C=C/c2ccc3c(c2)OCO3)sc(C)c1CC`, the AC50 is 5.01 µM (active).
Regarding `C[C@@H](CSC(=N)N)C(N)=O`, the activity, negative = inhibition was 27.2% [at 11.4 µM].
On the same count and under the same terms, the same measure for `CN1CCC2(CC1)C1CN(C)CC=C1C(C#N)=C(N)C2(C#N)C#N` (centres undefined): -23.1%.
`COC(=O)[C@H](C)NC(=O)[C@@H](C)CO`: the activity, negative = inhibition is 35.5% [at 11.4 µM].
For `O=C(O)CSc1cc(C(F)(F)F)nc(-c2ccccn2)n1`, the “activity, negative = inhibition” value is 18%.
Take `COc1ncc2nc(C)c(=O)n(CCc3ccccc3)c2n1`: the half-maximal activity concentration (AC50) is 25.1 µM (active).
Same read-out and setting: the same measure for `O=C1Nc2ccc(F)cc2C12Nc1ccccc1-c1nnc(SCc3ccccc3F)nc1O2` (centres undefined): 4.47 µM (active).
Take `COc1ccccc1CNc1ncnc2ccc(-c3ccc(N(C)C)cc3)cc12`: the AC50 was 10 µM (active).
The same measure, in the same setting: under `CN(CCOc1ccc(C[C@H](Nc2ccccc2C(=O)c2ccccc2)C(=O)O)cc1)c1ccccn1` stands 3.98 µM (active).
`COc1ccc(COC(=O)N/N=C2/C[C@@H](O)[C@@H](O)[C@@H]3[C@@H]4C(=O)N(C(C)(C)C)C(=O)[C@H]4CC[C@H]23)cc1`: the activity, negative = inhibition is 9.85% [at 11.4 µM].
For the compound `Cn1cnc2c(NC3CCCC3)ncnc21`, the “activity, negative = inhibition” value was -28%.
Still for that read-out and setting: under `COc1ccc(Cc2nnc(NC(=O)c3cccc([N+](=O)[O-])c3C)s2)cc1` stands 10.2%.
As for `Cc1cccc(NC(=S)NNC(=O)CC(C)O)c1C` (centres undefined), the “activity, negative = inhibition” value is -0.296%.
The same measure, in the same setting: the same measure for `N[C@H](CCCP(=O)(O)O)C(=O)O`: -15%.
Regarding `COc1ccc(Oc2ncc3nc(-c4cccs4)c(=O)n(Cc4cccc(OC)c4)c3n2)cc1`, the “activity, negative = inhibition” value is -27.5%.
As for `O=C(CCCC(=O)OCC(=O)c1ccc(Cl)cc1Cl)Nc1cc(C(F)(F)F)ccc1Cl`, the concentration at half-maximal activity (AC50) is 8.91 µM (active).
Regarding `Nc1ccc(S(=O)(=O)c2ccc(NC(=O)c3cccnc3)cc2)cc1`, the activity, negative = inhibition is 3.12% [at 11.4 µM].
`Cc1cc(OCC(F)(F)C(F)(F)C(F)(F)C(F)(F)C(F)(F)C(F)F)nc(N)n1`: the concentration at half-maximal activity (AC50) is 3.16 µM (active).
On to `Clc1ccccc1-c1ccc2ncnc(NCCN3CCOCC3)c2c1`, for which the “activity, negative = inhibition” value was -26.1%.
For `C[C@@]12C[C@H](O)[C@@H]3[C@H](CCC4=CC(=O)CC[C@]43C)[C@H]1CC[C@@H]2c1csc(N)n1`, the AC50 was 3.98 µM (active).
Turning to `O=C(Nc1ccccc1)c1cc(-n2cnnc2)ccc1Cl`, the “activity, negative = inhibition” value was -17.8%.
The same measure, in the same setting: the same measure for `COc1ccccc1NC(=O)Nc1nc(-c2cccnc2)nc2ccccc12`: 36.6%; for `O=C(c1cc(C(F)(F)F)cc(C(F)(F)F)c1)N1CCC[C@@]2(CCN(c3ccccc3)C2)C1`: -33.8%; for `O=c1c(-c2cccs2)nc2cnc(Oc3ccccc3)nc2n1Cc1cccs1`: 6.36%.
Regarding `S=c1nc[nH]c2c1ncn2Cc1ccco1`, the “activity, negative = inhibition” value was -0.307% [at 11.4 µM].
On the same count and under the same terms, the same measure for `CC(C)CO/N=C1/C[C@@H](O)[C@@H](O)[C@@H]2[C@@H]3C(=O)N(Cc4ccc5c(c4)OCO5)C(=O)[C@H]3CC[C@@H]12`: -22.9% [at 11.4 µM].
On the same count and under the same terms, the same measure for `C=CCNS(=O)(=O)c1cccc2cc(C(=O)O)c(O)cc12`: 16.1%; for `CCN1C(=O)[C@H]2[C@@H]3[C@H](O)C=CC(=O)[C@H]3CC[C@H]2C1=O`: -2.48% [at 11.4 µM].
For `Oc1c(Cl)cc(C(c2cc(Cl)c(O)c(Cl)c2)C(c2cc(Cl)c(O)c(Cl)c2)c2cc(Cl)c(O)c(Cl)c2)cc1Cl`, the AC50 was 2.51 µM (active).
`O=C(NCCO[N+](=O)[O-])c1cccnc1`: the concentration at half-maximal activity (AC50) is 3.98 µM (active).
Same read-out and setting: the same measure for `CCOC(=O)c1cc(NC(=O)c2ccc(OC)cc2)c(=O)oc1-c1ccccc1`: 2.82 µM (active).
For `Cc1ccc(CNC(=O)Cn2c(=O)oc3ccccc32)o1`, the AC50 was 3.55 µM (active).
In the case of `Cc1nc2cnc(N(C)C)nc2n(C)c1=O`, the “activity, negative = inhibition” value is -10.6%.
The same measure, in the same setting: the same measure for `CC(=O)c1c(C)nc(-c2ccccc2)n1O`: -17.7%.
